Results taken from PubChem BioAssay (NCATS).
Records with an inconclusive call do not appear. The source made the active and inactive calls. Calls come from the whole dose curve; as a rule, active = well fitted curve in the direction sought with a large enough effect; inconclusive = small, poorly fitted or top-dose-only effect, or another doubt; inactive = no such curve, though single readings can be large; an effect the other way counts as inactive or inconclusive.

Columns and labels:
[1] = target: Glutathione peroxidase 1 (Homo sapiens) (UniProt P07203); experiment: Primary qHTS Assay for Inhibitors of Recombinant Selenoprotein Glutathione Peroxidase 1 (GPX1) (AID 1845191); note: nearly all actives have a fitted effect of over 65% in size; for activity, negative = inhibition: % is set by controls: 0 for no effect and ±100 for the full control effect
In short: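 GR-coupled readout: NADPH consumption tracked by fluorescence, ex 340/em 450 nm, at t=0 and after 15 min at RT. Final mix 10 nM GPX1, 1 mM GSH, 0.5 mM CHP, 0.5 mM NADPH, 100 nM GR, 0.01% BSA, following 30 min enzyme–compound preincubation.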

[2] = target: Phospholipid hydroperoxide glutathione peroxidase GPX4 (Homo sapiens) (UniProt P36969); experiment: Primary qHTS Assay for Inhibitors of Recombinant Selenoprotein Glutathione Peroxidase 4 (GPX4) (AID 1845192); note: nearly all actives have a fitted effect of over 65% in size; for activity change, negative = inhibition: series mostly up to about 50 µM; % is set by controls: 0 for no effect and ±100 for the full control effect
In short: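 Steps: GPX4 plus compound, 30 min RT; add GR/GSH/NADPH master mix; start with cumene hydroperoxide; read 340/450 nm fluorescence at 0 and 15 min. Finals were 200 nM GPX4, 1 mM GSH, 0.5 mM CHP, 0.5 mM NADPH, 100 nM GR.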

[3] = target: Luciferin 4-monooxygenase (Photinus pyralis) (UniProt P08659); experiment: Primary firefly luciferase (FLuc) qHTS assay for identification of artifact compounds. (AID 1845220); note: nearly all actives have a fitted effect of over 60% in size;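 for activity change, negative = inhibition: series mostly up to about 54 µM; plate controls were DMSO vehicle for no effect and no enzyme for full effect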
In short: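 Enzymatic FLuc inhibition assay: compounds pre-exposed to luciferin/ATP (10 uM each) for 15 min, then purified P. pyralis enzyme at 10 nM added. Read-out: luminescence at 5 min.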

[4] = Primary fluorescence-based thiol-reactive (MSTI) qHTS assay for identification of artifact compounds. (AID 1845221); note: nearly all actives have a fitted effect of over 65% in size; note: potency is the fitted concentration of half-maximal effect;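 for activity change, negative = thiol reactive: series mostly up to about 54 µM; thiol-reactive compounds lower the probe fluorescence signal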
In short: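 One-hour, room-temperature, dark incubation of compound with 4 uM MSTI in PBS (pH 7.4, 2% DMSO) precedes a fluorescence read at 525 nm excitation, 598 nm emission; Hill-equation fitting yields concentration-response values.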

[5] = test system: Nanoluciferase (engineered Oplophorus gracilirostris luciferase); experiment: Primary Nanoluciferase (NLuc) qHTS assay for identification of artifact compounds. (AID 1845222);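 note: NLuc secreted into diluted conditioned medium of S16 cells; series mostly up to about 54 µM; 0% = DMSO and -100% = no enzyme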
In short: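 S16 cell supernatant NLuc, 1:55; cpds qHTS; 15 min RT dark; Nano-Glo substrate 1:100, 5 min; luminescence; Hill fit of % inhibition.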

[6] = Primary redox qHTS assay for identification of artifact compounds. (AID 1845223);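 note: 0% = DMSO and 100% = reference compound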
In short: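 Redox-cycling detection via DTT (250 uM final) oxidation coupled to Amplex Red (25 uM)/HRP (250 mU/mL) in HBSS. 15 min preincubation plus 30 min after DTT, room temperature. Ex/Em 525/598 nm; 4-parameter Hill fit against DMSO and 10 uM DA3003.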

Sequence of Glutathione peroxidase 1 (Homo sapiens) (P07203 whole entry, looked up): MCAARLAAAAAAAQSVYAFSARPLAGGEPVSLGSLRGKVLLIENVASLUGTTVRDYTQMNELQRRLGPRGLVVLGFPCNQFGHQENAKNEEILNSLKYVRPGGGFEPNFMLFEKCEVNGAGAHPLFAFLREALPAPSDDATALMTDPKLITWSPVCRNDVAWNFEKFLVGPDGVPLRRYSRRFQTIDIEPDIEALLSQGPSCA
Sequence of Phospholipid hydroperoxide glutathione peroxidase GPX4 (Homo sapiens) (P36969 whole entry, looked up): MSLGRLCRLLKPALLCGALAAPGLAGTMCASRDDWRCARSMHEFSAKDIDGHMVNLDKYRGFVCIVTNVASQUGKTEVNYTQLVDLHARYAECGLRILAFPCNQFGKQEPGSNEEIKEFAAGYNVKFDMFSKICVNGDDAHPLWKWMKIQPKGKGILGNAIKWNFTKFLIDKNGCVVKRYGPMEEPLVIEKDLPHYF

CC(C)CC(c1c(O)c(C=O)c(O)c(C=O)c1O)C1CCC(C)(O)C2CC(C(C)(C)O)CCC12C (stereo unspecified)
inactive: Potency [1] | Potency [2] | Potency [3] | Potency [5]
active: Potency [4] 4.12 µM

CC1CCC2C(C)(C)[C@H](O)CC[C@]2(C)C12Cc1c(O)cc3c(c1O2)CN(C(CCC(=O)O)C(=O)O)C3=O (stereo partly specified)
inactive: Potency [1] | Potency [2] | Potency [3] | Potency [4] | Potency [5]

Cc1cc(C(=O)N2Cc3cnn(C)c3Nc3ccccc32)ccc1CNC(=O)N1CCN(Cc2cc(O)cc(O)c2)CC1
inactive: Potency [1] | Potency [2] | Potency [3] | Potency [4] | Potency [5]

C[C@@H]1O[C@@H](O[C@H]2[C@H](O[C@H]3[C@H](O[C@H]4CC[C@@]5(C)C(CC[C@]6(C)C5CC=C5[C@@H]7CC(C)(C)CC(=O)[C@]7(C)CC[C@]56C)[C@@]4(C)CO)O[C@H](C(=O)O)[C@@H](O)[C@@H]3O)O[C@H](CO)[C@H](O)[C@@H]2O)[C@H](O)[C@H](O)[C@H]1O (stereo partly specified)
inactive: Potency [1] | Potency [2] | outcome [3] inactive [at 11.6 µM] | activity change, negative = thiol reactive [4] 40% [at 11.5 µM] | activity, negative = inhibition [5] -0.78% [at 11.6 µM]

Cc1ncc(NC(=O)c2ccc(CN3CCN(C)CC3)c(C(F)(F)F)c2)cc1Nc1nccc(-c2cccnc2)n1
inactive: Potency [1] | Potency [2] | Potency [3] | Potency [4] | Potency [5]

C=C1CCC2C(C)(C)CC(O)CC2(C)C1CCC(C)CC(=O)O (stereo unspecified)
active: Potency [4] 18.5 µM
inactive: Potency [1] | Potency [2] | Potency [3] | Potency [5]

C=C1C(O)C(O)C2(CC3C(C)=CCC4C(C)(C(=O)O)CCCC34C)OC2C1O (stereo unspecified)
active: Potency [4] 5.21 µM
inactive: Potency [1] | Potency [2] | Potency [3] | Potency [5]

CC(C)=CCC[C@](C)(O[C@@H]1O[C@H](CO[C@@H]2O[C@@H](CO)[C@H](O)[C@H]2O)[C@@H](O)[C@H](O)[C@H]1O)[C@H]1CC[C@]2(C)[C@@H]1[C@H](O)C[C@@H]1[C@@]3(C)CC[C@H](O[C@@H]4O[C@H](CO)[C@@H](O)[C@H](O)[C@H]4O[C@@H]4O[C@H](CO)[C@@H](O)[C@H](O)[C@H]4O)C(C)(C)[C@@H]3CC[C@]12C
inactive: Potency [1] | Potency [2] | Potency [3] | Potency [4] | Potency [5]

CCOc1ncc(S(=O)(=O)N2CCN(CC)CC2)cc1-c1nc2c(CC)n(CCOC)nc2c(=O)[nH]1
inactive: Potency [1] | Potency [2] | Potency [3] | Potency [4] | Potency [5]

O=c1[nH]ccc2nc(-c3ccc(CN4CCC(c5nc(-c6ccccn6)n[nH]5)CC4)cc3)c(-c3ccccc3)cc12
inactive: Potency [1] | Potency [2] | Potency [3] | Potency [4] | Potency [5]

CC1(C)C[C@H]2C=C(C=O)[C@]3(C(=O)O)C[C@]3(C)[C@H]2C1
active: Potency [4] 11.9 µM
inactive: Potency [1] | Potency [2] | Potency [3] | Potency [5]

CC(=O)O[C@@H]1C(O)C[C@@]2(C)C(CC[C@@H](C)C23Cc2c(O)cc4c(c2O3)CNC4=O)C1(C)C (stereo partly specified)
inactive: Potency [1] | Potency [2] | Potency [3] | Potency [4] | Potency [5]

CC(=O)OC1CC(=O)C2(C)C3CC4=C(OC(C)CC4=O)OC3(C)CCC2C1(C)C (stereo unspecified)
inactive: Potency [1] | Potency [2] | Potency [3] | Potency [5]
active: Potency [4] 11.6 µM

CC(C/C=C/C(C)(C)O)C1CCC(C)(O)C(O)C1 (stereo unspecified)
inactive: Potency [1] | Potency [2] | Potency [3] | Potency [4] | Potency [5]

C[C@@H]1O[C@@H](OC2C(CO)OC(OCC3OC(OC(=O)[C@]45CCC(C)(C)CC4C4=CCC6[C@@]7(C)CC[C@@H](O)[C@](C)(C(=O)O)C7CC[C@@]6(C)[C@]4(C)CC5)C(O)C(O)C3O)C(O)C2O)[C@H](O)[C@H](O)[C@H]1O (stereo partly specified)
inactive: Potency [1] | Potency [2] | activity change, negative = inhibition [3] -1.59% [at 11.6 µM] | activity change, negative = thiol reactive [4] 268% [at 11.5 µM] | activity, negative = inhibition [5] 3.23% [at 11.6 µM]

C[C@]1(OC(=O)/C=C/c2ccccc2)C[C@@H](O)[C@]2(O)C=CO[C@@H](O[C@@H]3O[C@H](CO)[C@@H](O)[C@H](O)[C@H]3O)[C@@H]21
inactive: Potency [1] | Potency [2] | Potency [3] | Potency [4] | Potency [5] | Potency [6]

CC1(C)CC[C@]2(C(=O)O[C@@H]3O[C@H](CO[C@@H]4O[C@H](CO[C@@H]5O[C@H](CO)[C@H](O)[C@H](O)[C@H]5O)[C@@H](O)[C@H](O)[C@H]4O)[C@@H](O)[C@H](O[C@@H]4O[C@H](CO)[C@@H](O)[C@H](O)[C@H]4O)[C@H]3O)[C@H](O)C[C@]3(C)C(=CCC4[C@@]5(C)CC[C@H](O[C@@H]6OC[C@@H](O)[C@H](O)[C@H]6O)[C@@](C)(C(=O)O)C5CC[C@]43C)[C@@H]2C1 (stereo partly specified)
inactive: Potency [1] | Potency [2] | outcome [3] inactive [at 11.6 µM] | activity change, negative = thiol reactive [4] 27.9% [at 11.5 µM] | activity, negative = inhibition [5] -3.7% [at 11.6 µM]

CC1=C[C@H](O)[C@H]2C(C)(C)CCC[C@]2(C)[C@@]1(O)CO
inactive: Potency [1] | Potency [2] | Potency [3] | Potency [4] | Potency [5] | Potency [6]

C=C1C2CCC3CC2(CC(O)C2(O)C1CC(OC1OC(CO)C(O)C(O)C1O)C2(C)C)CC3(C)O (stereo unspecified)
active: Potency [4] 5.19 µM
inactive: Potency [1] | Potency [2] | Potency [3] | Potency [5] | Potency [6]

C[C@@H]1C[C@@H](O)[C@@]23CO[C@]2(CO)CCC[C@@H]3[C@@]12C[C@@H](c1ccoc1)OC2=O
inactive: Potency [1] | Potency [2] | Potency [3] | Potency [4] | Potency [5] | Potency [6]

C/C(=C\CCC(C)C1CC(O)C2(C)C3CCC4C(C)(C)C(OC5OCC(O)C(O)C5O)CCC45CC35CC(O)C12C)C(=O)O (stereo unspecified)
inactive: Potency [1] | Potency [2] | Potency [3] | Potency [4] | Potency [5] | Potency [6]

CCOc1ccc(-c2nn3ncccc3c2-c2ccc(S(C)(=O)=O)cc2)cc1
inactive: Potency [1] | Potency [2] | Potency [3] | Potency [4] | Potency [5] | Potency [6]
